From PubChem BioAssay
CtBP-E1A inh = qHTS Assay for Inhibitors of the CtBP/E1A Interaction | AID 651724, 2012 | hit rate 0.49% among 340,000 | CtBP / adenovirus E1A interaction (AlphaScreen) | AlphaScreen GST-E1A/His-CtBP binding, 1536-well; hits give low values | activity change, % (test concentration not listed); in the data active = activity change below about -65%; inconclusive = mostly about -30% to -63%; also: % is scaled to controls: 0 for no effect and ±100 for the full control effect
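In 5 uL wells, 23 nL compound meets equimolar GST-E1A and His-CtBP (5X stock 125 nM each) for 2 h, 37 °C. Beads (5X, 50 ug/mL) then 1 h, 37 °C, dark.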
G9a inh = qHTS Assay for Inhibitors of Histone Lysine Methyltransferase G9a | Histone-lysine N-methyltransferase EHMT2 (Homo sapiens), Q96KQ7 | G9a H3K9 monomethylation, AlphaScreen, 2 h | Potency, µM (top dose mostly 102 µM), inactives show at the top dose activity, negative = inhibition, hits mostly inhibitors | hit rate 8.8% among 350,000 | AID 504332, 2011; also: potency is read from the fitted curve at half-maximal effect; % is scaled to controls: 0 for no effect and ±100 for the full control effect; nearly all actives have a fitted effect of over 75% in size
Target sequence (Q96KQ7 913-1193 limits assumed): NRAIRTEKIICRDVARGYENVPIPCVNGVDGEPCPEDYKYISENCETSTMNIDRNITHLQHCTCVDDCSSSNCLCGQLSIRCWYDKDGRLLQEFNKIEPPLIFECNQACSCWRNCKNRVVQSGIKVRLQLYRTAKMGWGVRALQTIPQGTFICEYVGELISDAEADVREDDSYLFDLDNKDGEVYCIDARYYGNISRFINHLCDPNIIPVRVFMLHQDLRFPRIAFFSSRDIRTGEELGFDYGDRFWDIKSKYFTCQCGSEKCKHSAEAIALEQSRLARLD
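Chemiluminescent proximity detection of H3K9 monomethylation, read after 10 min bead incubation in the dark. Reaction: 20 nM G9a, 500 nM biotin-H3K9 peptide, 20 uM SAM cofactor, 2 h, room temperature, following 15 min enzyme-compound preincubation.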
HP1b binding inh = HTS for Inhibitors of HP1-beta Chromodomain Interactions with Methylated Histone Tails; AlphaScreen HP1-beta / biotin-H3K9me3 peptide binding; hit rate 0.56% among 390,000; Chromobox protein homolog 1 (Homo sapiens), P83916; Potency, µM (series often up to 114 µM), for the others: at the top dose activity change, negative = inhibition, usual class: inhibitors; AID 540317, 2011; also: potency is read from the fitted curve at half-maximal effect; nearly all actives have a fitted effect of over 70% in size
Target sequence (P83916 whole entry, looked up): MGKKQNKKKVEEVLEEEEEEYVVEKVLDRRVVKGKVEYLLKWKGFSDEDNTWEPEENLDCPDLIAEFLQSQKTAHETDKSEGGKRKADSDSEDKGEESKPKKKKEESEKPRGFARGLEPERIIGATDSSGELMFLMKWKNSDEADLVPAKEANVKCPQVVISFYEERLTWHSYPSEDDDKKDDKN
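Compound inhibition of the preformed complex between 50 nM HP1-beta and 50 nM biotinylated H3K9me3 peptide was read by AlphaScreen. Buffer was PBS pH 7.4 with 0.01% Tween-20. Incubations ran 30 min at room temperature, with 10 ug/mL donor/acceptor beads.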
Six1-Eya2 inh = qHTS Assay for Inhibitors of the Six1/Eya2 Interaction; Homeobox protein SIX1 (Homo sapiens) + Protein phosphatase EYA2 (Homo sapiens), …; AlphaScreen GST-Six1/His-Eya2 binding, biochemical; hits give low values; activity change, % (no concentration beside the values); hit rate 0.56% among 360,000; in the data active = activity change below about -65%; inconclusive = mostly about -30% to -63%; also: % is scaled to controls: 0 for no effect and ±100 for the full control effect
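Compounds are tested against tagged Six1 and Eya2 proteins bridged by glutathione donor and nickel acceptor beads; after a one-hour incubation at 37 °C without light, AlphaScreen emission is recorded.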
JMJD2A Tudor inh = qHTS Assay for Inhibitors of JMJD2A-Tudor Domain. AlphaScreen JMJD2A-Tudor / H3K4me3 peptide binding. Potency, µM (top dose mostly 114 µM), for the others: at the top dose activity change, negative = inhibition, most hits filed as inhibitors. hit rate 4.4% among 390,000. AID 504339, 2011; also: potency is read from the fitted curve at half-maximal effect; % is scaled to controls: 0 for no effect and ±100 for the full control effect; nearly all actives have a fitted effect of over 50% in size
BAZ2B block = qHTS Assay for Inhibitors of BAZ2B | Bromodomain adjacent to zinc finger domain protein 2B (Homo sapiens), Q9UIF8 | AlphaScreen BAZ2B-H3K14Ac peptide displacement | Potency, µM (series often up to 114 µM), without a hit: at the highest dose activity change, negative = inhibition, actives largely listed as inhibitors | hit rate 4.4% among 360,000; also: potency is read from the fitted curve at half-maximal effect; % is scaled to controls: 0 for no effect and ±100 for the full control effect; nearly all actives have a fitted effect of over 60% in size
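AlphaScreen displacement of biotin-H3(5-23)K14Ac peptide (50 nM final) from BAZ2B (50 nM final) in PBS pH 7.4, 0.01% Tween-20; complex preformed 30 min RT, then compounds (top 110 uM) 30 min RT, beads 20 min dark.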
The depositor's hits bear a star; ? = inconclusive; · = not tested or not shown; [ ] = another dose, or the depositor's remark. Hits are enriched below; roughly 10% of the tested compounds scored in any of these assays. Unless noted, calls follow the shape of the dose curve; as a rule, active = well fitted inhibition curve with a large enough effect; inconclusive = small, poorly fitted or top-dose-only effect; inactive = no such curve, though single readings can be large or run the other way.

SMILES	CtBP-E1A inh	G9a inh	HP1b binding inh	Six1-Eya2 inh	JMJD2A Tudor inh	BAZ2B block
COc1ccc(-c2nc(CS(=O)CC(=O)NCCC3=CCCCC3)c(C)o2)cc1 (configuration not stated)	24	79µM*	57%	13	-19%	-2%
COc1cc(NC(=O)c2ccc(F)cc2)c(OC)cc1NC(=O)CN1CCCCC1	11	50µM*	16%	-22	-19%	-18%
Cc1ccccc1Cn1c(=O)n(CCc2ccccc2)c(=O)c2sc3ccccc3c21	·	-8%[59 µM]	17%	·	-6%	-34%
COc1ccc(-c2cc(OC(=O)c3cccc(C)c3)c3c(C)oc(C)c3c(=O)c2)cc1	·	7.9µM*	26%	·	?	?
CC(=O)OCC(=O)c1ccc2ccn(C(C)=O)c2c1	2	9%[59 µM]	35%	3	1%	-2%
COc1ccc(C(=O)N/N=C(\C)CC(=O)Nc2ccc(N(C)C)cc2)c(OC)c1	-4	13%[0.501 µM]	?	-27	?	40µM*
CCOC(=O)C1CCN(Cc2ccccn2)CC1	·	1.8µM*	·	·	·	50µM*
COc1cc(Cl)c(NC(=O)c2cc(S(=O)(=O)N3CCCCC3)c[nH]2)c(OC)c1	·	-36%[59 µM]	26%	·	-16%	-7%
CSc1cc2c(s1)c1cnn(Cc3ccccc3F)c(=O)c1n2C	·	·	·	·	-13%	·
Cc1nn(-c2ccccc2)c2nc(-c3ccncc3)cc(C(=O)NCc3ccco3)c12	-1	50µM*	-12%	-4	?	-1%
COc1cc(OC)c(NC(=O)N2CCc3cc(OC)c(OC)cc3C2CC(=O)O)cc1Cl (configuration not stated)	·	-15%[12.7 µM]	12%	·	-5%	-26%
CCc1ccc(-c2cn(C3CCCCC3)c(=S)[nH]2)cc1	-5	?	?	-29	28µM*	18µM*
O=C(CC1C(=O)NCCN1Cc1ccc(F)cc1Cl)NCc1ccon1 (configuration not stated)	1	32µM*	43%	-9	-10%	-16%
Cc1cc2n(n1)C(c1ccc(N(C)C)cc1)Nc1ccccc1-2 (configuration not stated)	-29	29%[59 µM]	-45%	-21	45µM*	33%
CC(C)n1c(=S)[nH]c2ccccc2c1=O	-1	-28%[12.7 µM]	-11%	1	-7%	20%
COc1ccc(N2C(=O)CC(Sc3nnc(-c4ccccc4F)n3C)C2=O)cc1 (configuration not stated)	2	11µM*	-13%	4	-22%	-9%
COc1ccc(CCNC(=O)c2cc3n(n2)CCCN(Cc2ccc(C)cc2)C3=O)cc1OC	·	-14%[12.7 µM]	-4%	·	-15%	?
FC(c1nc2ccccc2[nH]1)C(F)(F)F (configuration not stated)	-8	31%	34%	6	-12%	-17%
Cc1ccc(NC(=O)CCC(=O)N2CCSc3ccccc32)cc1Cl	·	6%[59 µM]	11%	·	-21%	-7%
CC(C)(C)C(=O)N1CCN(c2ccc([N+](=O)[O-])cc2-n2cccc2)CC1	-17	-40%	-36%	-6	-28%	?
CSc1cccc(NC(=O)C2CCCN(S(=O)(=O)c3ccc4c(c3)CCCN4C(C)=O)C2)c1 (configuration not stated)	·	0%[59 µM]	5%[57 µM]	·	-19%	-5%
Cn1c(N)c(C(=O)CSc2ccc3c(c2)OCCO3)c(=O)n(C)c1=O	-15	-9%[12.7 µM]	31%	-11	0%	-1%
